Results taken from the supplement of paper PMC10849652.
The full data set covers some 7,900 targets. This sample favours those with a hit. About 0.6% of all pairs of compound and target were hits. Values without a mark were called inactive.

Legend:
Test in all cases: log2 fold change, soluble protein after heating vs DMSO (PISA); higher = thermal stabilisation; K562 cells, 10 uM, 30 min; active = over 0.2 and 3.5 SD of the protein, either way, in both replicates (recomputed)
[1] = compound: C#Cc1cccc(Nc2ncnc3cc(OCCOC)c(OCCOC)cc23)c1 [erlotinib]
Procedure, shortened: (§1)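 Quantification of soluble protein used TMTpro 16plex LC-MS/MS, with channel sums equalised. Samples were the supernatant after 21,000xg for 90 min of pooled aliquots from K562 cells (2×10^6 cells/mL) treated with 10 μM compound for 30 min, heated for 3 min over 48°C-58°C, and extracted in PBS with 0.5% NP-40 at 4°C. Values, from duplicates, describe thermal stability against control samples on a log2 fold-change scale.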

[2] = compound: C/C(=N\NC(=O)C1=CC(=CC=C1)S(=O)(=O)N2CCOCC2)/C3=C(C=CC(=C3)Cl)O
Procedure, shortened: as §1

[3] = compound: C1=CC(=C(C=C1Cl)C2=NC3=NC=CN=C3C(=N2)NC4=CC=NC=C4)F
Procedure, shortened: as §1

[4] = compound: C1=CC(=CC=C1C2=NC3=C(N2)C=C(C=C3)C(=O)N)OC4=CC=C(C=C4)Cl
Procedure, shortened: as §1

[5] = compound: C1=CC2=C(C=CC(=C2)/C=C\3/C(=O)NC(=NCC4=CC=CS4)S3)N=C1
Procedure, shortened: as §1

[6] = compound: C1=CC2=NC=CN=C2C=C1/C=C/3\C(=O)NC(=O)S3
Procedure, shortened: as §1

[7] = compound: C1=CC=C(C=C1)C2=NC(=C(N2)C3=CC=NC=C3)C4=CC(=C(C=C4)Cl)O
Procedure, shortened: as §1

[8] = compound: C1=CC=C2C(=C1)C3=NNC4=CC=CC(=C43)C2=O
Procedure, shortened: as §1

[9] = compound: C1CCN(C1)C(=O)NC2=CC=CC(=C2)NC3=NC=C(C(=N3)NCCC4=CN=CN4)Br
Procedure, shortened: as §1

[10] = compound: C1CN(CCC1(CC2=CC=C(C=C2)Cl)N)C3=NC=NC4=C3C=CN4
Procedure, shortened: as §1

[11] = compound: C1COCCN1CCN2C3=CC=CC=C3N=C2NC(=O)C4=CC(=CC=C4)[N+](=O)[O-] [IRAK-1-4 Inhibitor I]
Procedure, shortened: as §1

[12] = compound: C=CC(=O)N1CCC[C@@H](n2nc(-c3ccc(Oc4ccccc4)cc3)c3c(N)ncnc32)C1 [ibrutinib]
Procedure, shortened: as §1

[13] = compound: CC(=O)c1cnc2ccc(-c3cc(Cl)c(O)c(Cl)c3)nc2c1N[C@H]1CC[C@H](CN(C)C)CC1
Procedure, shortened: as §1

[14] = compound: CC(C)(C)Cn1c(N)nc2ccc(-c3[nH]c(C(C)(C)C)nc3-c3ccc(F)cc3)nc21 [ralimetinib]
Procedure, shortened: as §1

[15] = compound: CC(C)(O)CC(=O)NCCn1ccc2ncnc(Nc3ccc(Oc4cccc(C(F)(F)F)c4)c(Cl)c3)c21
Procedure, shortened: as §1

[16] = compound: CC(C)C1=C2N=C(C=C(N2N=C1)NCC3=CC=CC=C3)NCCCCCCN
Procedure, shortened: as §1

[17] = compound: CC(C)C[C@@H](C=O)NC(=O)[C@H](CC(C)C)NC(=O)[C@H](CC(C)C)NC(=O)OCc1ccccc1
Procedure, shortened: as §1

[18] = compound: CC(C)N(C[C@H]1O[C@@H](n2cnc3c(N)ncnc32)[C@H](O)[C@@H]1O)[C@H]1C[C@@H](CCc2nc3cc(C(C)(C)C)ccc3[nH]2)C1 [pinometostat]
Procedure, shortened: as §1

[19] = compound: CC1=C(C(CC(=O)N1)C2=CC=C(C=C2)C(F)(F)F)C(=O)NC3=C(C=C4C(=C3)C=NN4)F
Procedure, shortened: as §1

[20] = compound: CC1=C(C2=C(C=C1)C(=O)C3=CC=CC=C3N2CCCN)C
Procedure, shortened: as §1

Sequence of UniProt P0CG38 (P0CG38 whole entry, looked up): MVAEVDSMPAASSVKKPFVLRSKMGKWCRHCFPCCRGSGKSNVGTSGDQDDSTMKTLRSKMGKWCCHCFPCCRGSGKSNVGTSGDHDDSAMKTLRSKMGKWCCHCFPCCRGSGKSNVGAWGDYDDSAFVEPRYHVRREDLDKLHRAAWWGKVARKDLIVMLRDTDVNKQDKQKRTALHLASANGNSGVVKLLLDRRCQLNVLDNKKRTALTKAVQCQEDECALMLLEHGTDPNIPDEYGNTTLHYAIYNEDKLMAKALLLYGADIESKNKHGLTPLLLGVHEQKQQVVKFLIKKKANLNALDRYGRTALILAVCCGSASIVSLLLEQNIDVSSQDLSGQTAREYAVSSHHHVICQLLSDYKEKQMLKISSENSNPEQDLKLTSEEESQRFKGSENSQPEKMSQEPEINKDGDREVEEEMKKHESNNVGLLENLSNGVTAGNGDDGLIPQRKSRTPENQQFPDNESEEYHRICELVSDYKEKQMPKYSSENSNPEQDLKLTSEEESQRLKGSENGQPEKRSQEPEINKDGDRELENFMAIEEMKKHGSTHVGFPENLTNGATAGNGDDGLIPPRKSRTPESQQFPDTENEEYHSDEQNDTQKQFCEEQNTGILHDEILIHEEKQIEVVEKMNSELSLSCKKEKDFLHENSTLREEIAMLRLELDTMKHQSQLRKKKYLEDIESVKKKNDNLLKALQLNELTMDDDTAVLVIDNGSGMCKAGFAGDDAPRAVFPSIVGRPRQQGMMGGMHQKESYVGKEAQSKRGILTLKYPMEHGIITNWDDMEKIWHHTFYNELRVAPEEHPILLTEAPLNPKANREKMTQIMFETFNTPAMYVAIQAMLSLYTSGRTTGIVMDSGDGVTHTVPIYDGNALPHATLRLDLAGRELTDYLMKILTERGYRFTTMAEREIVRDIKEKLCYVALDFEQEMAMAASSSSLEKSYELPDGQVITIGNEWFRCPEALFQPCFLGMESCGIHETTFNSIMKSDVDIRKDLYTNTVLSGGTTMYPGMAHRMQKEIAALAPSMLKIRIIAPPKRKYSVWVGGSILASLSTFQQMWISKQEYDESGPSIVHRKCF
Sequence of UniProt Q13200 (Q13200 whole entry, looked up): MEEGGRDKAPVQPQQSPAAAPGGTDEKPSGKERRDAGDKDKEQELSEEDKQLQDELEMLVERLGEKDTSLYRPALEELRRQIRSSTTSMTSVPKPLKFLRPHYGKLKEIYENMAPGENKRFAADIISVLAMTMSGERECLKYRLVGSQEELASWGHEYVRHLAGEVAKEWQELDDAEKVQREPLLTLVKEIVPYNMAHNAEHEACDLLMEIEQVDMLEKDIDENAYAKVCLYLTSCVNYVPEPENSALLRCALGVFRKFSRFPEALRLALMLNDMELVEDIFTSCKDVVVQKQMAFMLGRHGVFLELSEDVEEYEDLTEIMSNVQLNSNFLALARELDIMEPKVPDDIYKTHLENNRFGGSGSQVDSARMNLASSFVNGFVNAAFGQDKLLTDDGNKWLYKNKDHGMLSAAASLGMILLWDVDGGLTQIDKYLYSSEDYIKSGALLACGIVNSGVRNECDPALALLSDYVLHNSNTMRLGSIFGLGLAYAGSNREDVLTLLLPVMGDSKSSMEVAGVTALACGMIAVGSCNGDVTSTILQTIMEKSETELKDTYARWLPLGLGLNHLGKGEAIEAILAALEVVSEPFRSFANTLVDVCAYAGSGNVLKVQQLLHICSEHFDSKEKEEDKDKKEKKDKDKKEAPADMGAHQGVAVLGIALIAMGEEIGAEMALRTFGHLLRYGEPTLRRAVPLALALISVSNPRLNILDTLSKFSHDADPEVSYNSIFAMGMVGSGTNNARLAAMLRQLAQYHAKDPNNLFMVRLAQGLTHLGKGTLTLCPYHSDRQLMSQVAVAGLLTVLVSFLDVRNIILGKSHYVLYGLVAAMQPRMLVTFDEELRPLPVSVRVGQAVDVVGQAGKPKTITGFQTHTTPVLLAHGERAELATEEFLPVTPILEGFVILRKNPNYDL
Sequence of UniProt P11216 (P11216 whole entry, looked up): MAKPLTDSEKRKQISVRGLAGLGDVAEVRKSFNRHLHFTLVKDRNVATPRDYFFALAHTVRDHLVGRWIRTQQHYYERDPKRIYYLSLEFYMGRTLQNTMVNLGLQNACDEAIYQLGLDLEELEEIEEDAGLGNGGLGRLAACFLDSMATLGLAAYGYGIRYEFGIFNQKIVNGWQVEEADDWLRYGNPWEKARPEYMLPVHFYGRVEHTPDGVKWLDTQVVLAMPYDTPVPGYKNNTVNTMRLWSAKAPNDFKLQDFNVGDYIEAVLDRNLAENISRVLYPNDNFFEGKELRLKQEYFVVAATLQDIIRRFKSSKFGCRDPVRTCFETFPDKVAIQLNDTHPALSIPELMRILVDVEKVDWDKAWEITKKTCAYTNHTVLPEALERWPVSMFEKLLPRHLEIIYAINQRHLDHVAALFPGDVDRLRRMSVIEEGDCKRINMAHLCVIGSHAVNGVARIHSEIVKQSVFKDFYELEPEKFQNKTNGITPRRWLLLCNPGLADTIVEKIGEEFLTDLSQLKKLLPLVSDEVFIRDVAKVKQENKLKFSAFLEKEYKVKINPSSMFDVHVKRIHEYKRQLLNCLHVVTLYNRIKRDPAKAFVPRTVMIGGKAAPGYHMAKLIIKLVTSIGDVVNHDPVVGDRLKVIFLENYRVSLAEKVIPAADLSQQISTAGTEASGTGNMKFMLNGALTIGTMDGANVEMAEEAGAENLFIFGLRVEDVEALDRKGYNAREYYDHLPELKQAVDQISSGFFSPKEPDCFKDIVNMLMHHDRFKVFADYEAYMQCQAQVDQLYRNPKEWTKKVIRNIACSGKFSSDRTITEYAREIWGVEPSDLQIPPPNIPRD
Sequence of UniProt Q14442 (Q14442 whole entry, looked up): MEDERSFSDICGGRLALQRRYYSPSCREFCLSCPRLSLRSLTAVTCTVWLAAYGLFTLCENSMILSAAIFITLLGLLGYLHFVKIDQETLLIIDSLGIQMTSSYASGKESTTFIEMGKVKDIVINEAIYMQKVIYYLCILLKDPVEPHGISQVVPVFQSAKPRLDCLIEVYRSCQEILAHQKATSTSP
Sequence of UniProt O00329 (O00329 whole entry, looked up): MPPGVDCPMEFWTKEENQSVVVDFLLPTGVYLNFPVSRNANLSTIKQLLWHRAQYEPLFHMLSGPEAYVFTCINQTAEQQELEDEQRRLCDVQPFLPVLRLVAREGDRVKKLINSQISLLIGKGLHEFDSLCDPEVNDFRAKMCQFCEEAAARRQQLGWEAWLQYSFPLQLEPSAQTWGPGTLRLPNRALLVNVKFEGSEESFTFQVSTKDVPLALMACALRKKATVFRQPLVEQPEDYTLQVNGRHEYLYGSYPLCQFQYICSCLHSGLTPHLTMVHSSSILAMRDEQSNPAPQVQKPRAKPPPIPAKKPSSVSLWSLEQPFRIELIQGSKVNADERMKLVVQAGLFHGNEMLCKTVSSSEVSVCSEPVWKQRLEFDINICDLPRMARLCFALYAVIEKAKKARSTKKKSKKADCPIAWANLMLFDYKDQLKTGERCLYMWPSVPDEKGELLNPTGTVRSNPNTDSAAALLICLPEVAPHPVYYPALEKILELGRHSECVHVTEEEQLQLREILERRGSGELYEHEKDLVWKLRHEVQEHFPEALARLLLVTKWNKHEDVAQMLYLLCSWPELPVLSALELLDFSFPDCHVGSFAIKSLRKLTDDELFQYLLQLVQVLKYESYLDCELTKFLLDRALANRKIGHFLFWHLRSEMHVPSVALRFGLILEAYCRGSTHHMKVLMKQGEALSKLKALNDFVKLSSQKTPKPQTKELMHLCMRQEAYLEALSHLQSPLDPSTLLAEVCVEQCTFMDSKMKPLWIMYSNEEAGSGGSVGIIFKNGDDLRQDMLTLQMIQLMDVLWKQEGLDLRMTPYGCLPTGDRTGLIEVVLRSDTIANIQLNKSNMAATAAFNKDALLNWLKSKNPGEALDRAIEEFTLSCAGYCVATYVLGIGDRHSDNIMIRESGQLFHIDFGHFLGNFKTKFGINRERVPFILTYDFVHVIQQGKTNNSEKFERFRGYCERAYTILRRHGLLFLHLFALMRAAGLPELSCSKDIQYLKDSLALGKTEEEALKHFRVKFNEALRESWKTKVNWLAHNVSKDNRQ
Sequence of UniProt P17980 (P17980 whole entry, looked up): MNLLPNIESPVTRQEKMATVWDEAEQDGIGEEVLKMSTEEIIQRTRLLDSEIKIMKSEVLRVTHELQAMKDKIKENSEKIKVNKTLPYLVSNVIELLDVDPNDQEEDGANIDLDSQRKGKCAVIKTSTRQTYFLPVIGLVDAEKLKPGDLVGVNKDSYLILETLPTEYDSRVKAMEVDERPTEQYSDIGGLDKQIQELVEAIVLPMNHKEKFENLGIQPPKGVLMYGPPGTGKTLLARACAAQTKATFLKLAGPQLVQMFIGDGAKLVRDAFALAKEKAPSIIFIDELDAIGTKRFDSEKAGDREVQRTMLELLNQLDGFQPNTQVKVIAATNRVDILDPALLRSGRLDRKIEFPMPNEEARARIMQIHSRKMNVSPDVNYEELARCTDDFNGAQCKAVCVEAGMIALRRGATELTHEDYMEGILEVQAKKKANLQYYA
Sequence of UniProt O60678 (O60678 whole entry, looked up): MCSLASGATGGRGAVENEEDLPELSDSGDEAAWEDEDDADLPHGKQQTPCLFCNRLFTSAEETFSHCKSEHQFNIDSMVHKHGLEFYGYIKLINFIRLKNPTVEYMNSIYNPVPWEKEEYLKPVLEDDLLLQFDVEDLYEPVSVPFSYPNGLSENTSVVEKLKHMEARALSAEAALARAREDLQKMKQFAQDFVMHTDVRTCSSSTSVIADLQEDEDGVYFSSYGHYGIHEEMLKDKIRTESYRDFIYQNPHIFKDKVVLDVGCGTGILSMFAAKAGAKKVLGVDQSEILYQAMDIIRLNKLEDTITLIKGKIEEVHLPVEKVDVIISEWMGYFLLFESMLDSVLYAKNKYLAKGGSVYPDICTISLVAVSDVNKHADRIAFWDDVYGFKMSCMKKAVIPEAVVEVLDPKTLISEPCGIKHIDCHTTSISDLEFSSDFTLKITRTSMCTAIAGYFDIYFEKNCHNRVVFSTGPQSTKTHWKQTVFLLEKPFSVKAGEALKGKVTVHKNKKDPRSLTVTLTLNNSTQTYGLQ

| Target | log2 fold change [1] | log2 fold change [2] | log2 fold change [3] | log2 fold change [4] | log2 fold change [5] | log2 fold change [6] | log2 fold change [7] | log2 fold change [8] | log2 fold change [9] | log2 fold change [10] | log2 fold change [11] | log2 fold change [12] | log2 fold change [13] | log2 fold change [14] | log2 fold change [15] | log2 fold change [16] | log2 fold change [17] | log2 fold change [18] | log2 fold change [19] | log2 fold change [20] |
| --- | --- | --- | --- | --- | --- | --- | --- | --- | --- | --- | --- | --- | --- | --- | --- | --- | --- | --- | --- | --- |
| PYGB (UniProt P11216) | -0.047 | -0.022 | -0.003 | 0.087 | 0.11 | 0.008 | -0.011 | 0.039 | 0.009 | -0.028 | -0.029 | 0.037 | -0.246 (active) | -0.025 | 0.025 | 0.01 | 0.005 | 0.011 | 0.055 | 0.087 |
| PSMC3 (UniProt P17980) | -0.039 | -0.107 | -0.037 | 0.008 | -0.059 | -0.025 | -0.002 | -0.001 | 0.026 | -0.004 | -0.041 | -0.021 | 0.023 | 0.016 | 0.007 | 0.048 | -0.213 | 0.025 | 0.053 | 0.023 |
| PDCD4 (UniProt Q53EL6) | 0.107 | -0.041 | 0.14 | -0.051 | 0.16 | 0.145 | 0.072 | 0.108 | 0.024 | 0.027 | -0.043 | -0.05 | 0.271 | -0.042 | -0.091 | -0.194 | -0.015 | -0.046 | -0.123 | -0.17 |
| PIP4P1 isoform 2 (UniProt Q86T03) | 0.057 | 0.001 | 0.052 | -0.014 | -0.104 | 0.068 | 0.002 | 0.035 | -0.028 | 0.101 | -0.011 | 0.003 | -0.002 | 0.003 | -0.004 | -0.329 (active) | 0.022 | -0.031 | 0.131 | -0.062 |
| PSMD2 (UniProt Q13200) | -0.095 | -0.095 | -0.042 | -0.001 | -0.043 | -0.024 | 0.007 | 0.016 | 0.005 | -0.021 | -0.08 | -0.035 | 0.039 | 0.018 | 0.021 | 0.039 | -0.296 (active) | 0.019 | 0.04 | -0.036 |
| PPP1CA (UniProt P62136) | 0.026 | -0.002 | -0.015 | -0.006 | 0.036 | -0.005 | 0.001 | -0.03 | -0.004 | 0.009 | 0.041 | -0.02 | -0.018 | -0.012 | 0.007 | 0.015 | 0.009 | -0.071 | -0.013 | -0.007 |
| POTEI (UniProt P0CG38) | 0.023 | 0.007 | -0.009 | 0.011 | -0.037 | -0.052 | 0.045 | 0.038 | -0.003 | 0.046 | -0.176 | 0.046 | 0.052 | 0.003 | 0.015 | 0.059 | -0.025 | -0.179 | 0.021 | 0.012 |
| PECAM1 (UniProt P16284) | -0.039 | 0.072 | -0.055 | 0.057 | 0.054 | -0.024 | -0.05 | -0.133 | 0.057 | 0.021 | 0.021 | 0.004 | -0.031 | -0.002 | -0.082 | 0.141 | -0.057 | 0.012 | 0.039 | 0.261 (active) |
| PCYT1A (UniProt P49585) | -0.014 | 0.125 | -0.03 | -0.001 | 0.019 | 0.054 | -0.09 | -0.033 | -0.043 | -0.009 | 0.081 | -0.032 | -0.007 | -0.072 | -0.019 | -0.163 | 0.084 | -0.005 | 0.116 | -0.137 |
| PRMT3 (UniProt O60678) | -0.056 | 0.147 | 0.03 | 0.027 | 0.066 | 0.011 | 0.028 | -0.003 | -0.01 | -0.089 | 0 | -0.102 | -0.023 | -0.028 | -0.167 | -0.189 | 0.028 | 0.003 | 0.013 | 0.079 |
| PIK3CD (UniProt O00329) | -0.044 | -0.224 | 0.095 | 0.181 | 0.114 | 0.241 | -0.052 | -0.063 | -0.077 | -0.013 | 0.005 | -0.137 | 0.237 | 0.032 | -0.391 | 0.104 | 0.116 | -0.024 | – | 0.259 |
| POLR2A (UniProt P24928) | -0.018 | -0.019 | -0.008 | 0.024 | 0.013 | 0.039 | 0.019 | 0.026 | 0.111 | -0.042 | -0.029 | 0.054 | 0.342 (active) | 0.011 | -0.065 | 0.19 | 0.005 | -0.004 | -0.046 | 0.033 |
| PIGH (UniProt Q14442) | -0.036 | 0.068 | 0.049 | 0.027 | 0.042 | -0.03 | -0.065 | -0.054 | -0.005 | 0.009 | -0.207 | 0.022 | -0.004 | -0.017 | 0.023 | 0.014 | -0.004 | 0.139 | – | 0.096 |
| POM121 (UniProt Q96HA1) | -0.013 | -0.075 | -0.127 | 0.033 | 0.118 | -0.008 | -0.137 | -0.185 | -0.087 | -0.106 | -0.022 | 0.005 | -0.164 | 0.083 | 0.016 | -0.241 | 0.178 | 0.065 | -0.042 | -0.057 |
| PCBP2 (UniProt F8VRH0) | -0.011 | 0.07 | 0.016 | -0.099 | -0.26 | -0.153 | – | -0.04 | -0.13 | 0.113 | 0.118 | 0.057 | -0.092 | – | -0.263 | 0.123 | – | 0.022 | 0.089 | -0.113 |
| PKM (UniProt P14618) | 0.008 | -0.005 | 0.052 | 0.003 | 0.002 | -0.003 | -0.016 | -0.011 | -0.006 | 0.029 | 0.012 | – | -0.011 | -0.018 | -0.02 | 0.079 | -0.013 | -0.033 | 0.021 | 0.036 |
